Data as given in PubChem BioAssay AID1159580 (chemical genetic matrix, 2015).
“And” between values parts separate entries of the source, which are not always exact repeats. Equal entries are not always repeated. The campaign covered roughly 5,500 compounds. About 2,000 (36%) were called active. Roughly 18% stayed inconclusive and do not appear here. Rule as the data show it: active = normalized growth mostly below about 0.91 (no sharp cut-off); inconclusive = no clear call, values can overlap the other calls; inactive = mostly above about 0.92. The list shows a part of the results.

Test: chemical genetic growth profiling, strain panel (AID 1159580);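 also: tested at 20 µM; growth read once vehicle control cultures reached saturation at 30 °C; 1 = growth at the plate median or of vehicle wells; lower values mean less growth of the strain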
Settings: S. cerevisiae deletion strains, growth OD

Measured: normalized growth

COc1ccc(Cc2nccc3cc(OC)c(OC)cc23)cc1OC
inactive: locus YAL021C, strain ccr4, active compounds read low 1.04 | locus YAL026C, strain drs2, active compounds read low 1 | locus YAL030W, strain snc1, active compounds read low 1 | locus YAL040C, strain CLN3, active compounds read low 0.983 | locus YBL061C, strain skt5, active compounds read low 1 | locus YBR009C, strain hhf1, active compounds read low 0.995 | locus YBR021W, strain FUR4, active compounds read low 1.01 | locus YBR023C, strain chs3, active compounds read low 1.01 | locus YBR171W, strain sec66, active compounds read low 1.01 | locus YBR229C, strain ROT2, active compounds read low 1.01 | locus YBR231C, strain swc5, active compounds read low 0.998 | locus YBR279W, strain paf1, active compounds read low 1.01 | locus YCL011C, strain gbp2, active compounds read low 1.01 | locus YCL016C, strain dcc1, active compounds read low 1.01 | locus YCL029C, strain bik1, active compounds read low 0.992 | locus YCL061C, strain MRC1 (second series), active compounds read low 1 | locus YCL061C, strain MRC1, active compounds read low 1 | locus YCL069W, strain vba3, active compounds read low 1 | locus YCR088W, strain abp1, active compounds read low 1.01 | locus YDL005C, strain med2, active compounds read low 0.994 | locus YDL035C, strain GPR1, active compounds read low 1.01 | locus YDL040C, strain nat1, active compounds read low 0.998 | locus YDL074C, strain BRE1, active compounds read low 1.02 | locus YDL101C, strain DUN1, active compounds read low 1.01 | locus YDL134C, strain PPH21, active compounds read low 1.01 | locus YDL185W, strain tfp1, active compounds read low 0.992 | locus YDL192W, strain arf1, active compounds read low 0.989 | locus YDR001C, strain nth1, active compounds read low 0.999 | locus YDR069C, strain doa4, active compounds read low 0.989 | locus YDR101C, strain arx1, active compounds read low 0.996 | locus YDR137W, strain rgp1, active compounds read low 1.03 | locus YDR150W, strain NUM1, active compounds read low 1.02 | locus YDR159W, strain sac3, active compounds read low 0.962 | locus YDR162C, strain NBP2, active compounds read low 1 | locus YDR195W, strain ref2 0.981 | locus YDR297W, strain sur2, active compounds read low 1 | locus YDR318W, strain mcm21, active compounds read low 0.976 | locus YDR334W, strain swr1, active compounds read low 1.01 | locus YDR335W, strain msn5, active compounds read low 0.999 | locus YDR363W, strain ESC2, active compounds read low 0.988 | locus YDR388W, active compounds read low 0.993 | locus YDR392W, strain spt3, active compounds read low 0.921 | locus YDR502C, strain sam2, active compounds read low 0.986 | locus YEL003W, strain gim4, active compounds read low 0.996 | locus YEL037C, strain rad23, active compounds read low 1 | locus YEL061C, strain CIN8 (second series), active compounds read low 1 | locus YEL061C, strain CIN8, active compounds read low 1.01 | locus YER002W, strain NOP16, active compounds read low 0.994 | locus YER015W, strain faa2, active compounds read low 1 | locus YER016W, strain bim1, active compounds read low 0.996 | locus YER110C, active compounds read low 0.988 | locus YER111C, strain swi4, active compounds read low 1.01 | locus YER155C, strain BEM2 (second series), active compounds read low 0.987 | locus YER155C, strain BEM2, active compounds read low 1.01 | locus YER167W, strain BCK2, active compounds read low 1.01 | locus YFR010W, strain ubp6, active compounds read low 0.998 | locus YGL078C, strain dbp3, active compounds read low 0.99 | locus YGL086W, strain mad1, active compounds read low 0.994 | locus YGL167C, strain pmr1, active compounds read low 0.998 | locus YGL173C, strain kem1, active compounds read low 0.999 | locus YGL227W, strain vid30, active compounds read low 1 | locus YGL240W, strain doc1, active compounds read low 0.967 | locus YGL248W, strain PDE1, active compounds read low 1.01 | locus YGL253W, strain hxk2, active compounds read low 1.01 | locus YGR078C, strain PAC10, active compounds read low 0.975 | locus YGR135W, strain pre9, active compounds read low 0.977 | locus YGR229C, strain SMI1, active compounds read low 0.995 and 0.994 | locus YGR252W, strain gcn5, active compounds read low 0.949 | locus YHR013C, strain ard1, active compounds read low 1.07 | locus YHR027C, strain rpn1, active compounds read low 0.998 | locus YHR030C, strain SLT2, active compounds read low 1.02 and 0.98 | locus YHR079C, strain IRE1 (second series), active compounds read low 0.985 | locus YHR079C, strain IRE1, active compounds read low 0.972 | locus YHR094C, strain hxt1, active compounds read low 0.992 | locus YHR129C, strain ARP1, active compounds read low 1.02 | locus YHR142W, strain chs7, active compounds read low 0.998 | locus YHR200W, strain rpn10, active compounds read low 0.99 | locus YIL066C, strain RNR3, active compounds read low 1.01 | locus YIL073C, strain SPO22, active compounds read low 0.957 | locus YIL125W, strain kgd1, active compounds read low 0.991 | locus YIR030C, strain dcg1, active compounds read low 0.983 | locus YJL092W, strain hpr5, active compounds read low 1 | locus YJL095W, strain BCK1 (second series), active compounds read low 1 | locus YJL095W, strain BCK1, active compounds read low 1.03 and 0.985 | locus YJL115W, strain asf1, active compounds read low 1 | locus YJL129C, strain trk1, active compounds read low 0.985 | locus YJL134W, strain LCB3, active compounds read low 1.01 | locus YJL154C, strain vps35, active compounds read low 1 | locus YJL164C, strain tpk1, active compounds read low 0.996 | locus YJL166W, strain qcr8, active compounds read low 1.01 | locus YJL168C, strain set2, active compounds read low 0.995 | locus YJL187C, strain SWE1 (second series), active compounds read low 1.01 | locus YJL187C, strain SWE1, active compounds read low 0.996 | locus YJR043C, strain POL32, active compounds read low 1.01
